Measured values published in PubChem BioAssay AID1159580 (chemical genetic matrix, 2015).
About 2,000 (36%) of roughly 5,500 compounds were called active. Inconclusive results (about 18%) are left out. No stated cut-off is given here; in the data, active means normalized growth mostly below about 0.91 (no sharp cut-off); inconclusive means no clear call, values can overlap the other calls; inactive means mostly above about 0.92. The list shows a part of the results.

Experiment: chemical genetic growth profiling, strain panel (AID 1159580);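 further: tested at 20 µM; growth read once vehicle control cultures reached saturation at 30 °C; 1 = growth at the plate median or of vehicle wells; lower values mean less growth of the strain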
Details: S. cerevisiae deletion strains, growth OD

Measured: normalized growth

CCOC(=O)c1c(C)c(Cl)c(O)c(Cl)c1O
active: locus YAL021C, strain ccr4, hits give low values 0.682 | locus YAL026C, strain drs2, hits give low values 0.469 | locus YAL030W, strain snc1, hits give low values 0.692 | locus YBL061C, strain skt5, hits give low values 0.637 | locus YBR009C, strain hhf1, hits give low values 0.407 | locus YBR023C, strain chs3, hits give low values 0.589 | locus YBR171W, strain sec66, hits give low values 0.619 | locus YBR231C, strain swc5, hits give low values 0.469 | locus YBR279W, strain paf1, hits give low values 0.686 | locus YCL011C, strain gbp2, hits give low values 0.499 | locus YCL016C, strain dcc1, hits give low values 0.495 | locus YCL061C, strain MRC1, hits give low values 0.408 | locus YCL069W, strain vba3, hits give low values 0.407 | locus YCR088W, strain abp1, hits give low values 0.517 | locus YDL005C, strain med2, hits give low values 0.76 | locus YDL040C, strain nat1, hits give low values 0.663 | locus YDR001C, strain nth1, hits give low values 0.516 | locus YDR069C, strain doa4, hits give low values 0.72 | locus YDR137W, strain rgp1, hits give low values 0.266 | locus YDR159W, strain sac3, hits give low values 0.459 | locus YDR195W, strain ref2 0.697 | locus YDR297W, strain sur2, hits give low values 0.677 | locus YDR334W, strain swr1, hits give low values 0.361 | locus YDR335W, strain msn5, hits give low values 0.517 | locus YDR392W, strain spt3, hits give low values 0.0936 | locus YEL003W, strain gim4, hits give low values 0.397 | locus YEL037C, strain rad23, hits give low values 0.666 | locus YEL061C, strain CIN8 (second series), hits give low values 0.171 | locus YER015W, strain faa2, hits give low values 0.652 | locus YER016W, strain bim1, hits give low values 0.559 | locus YER111C, strain swi4, hits give low values 0.189 | locus YER155C, strain BEM2 (second series), hits give low values 0.15 | locus YFR010W, strain ubp6, hits give low values 0.696 | locus YGL167C, strain pmr1, hits give low values 0.67 | locus YGL173C, strain kem1, hits give low values 0.512 | locus YGL227W, strain vid30, hits give low values 0.188 | locus YGL240W, strain doc1, hits give low values 0.375 | locus YGL253W, strain hxk2, hits give low values 0.254 | locus YHR013C, strain ard1, hits give low values 0.634 | locus YHR027C, strain rpn1, hits give low values 0.719 | locus YHR142W, strain chs7, hits give low values 0.245 | locus YJL092W, strain hpr5, hits give low values 0.456 | locus YJL095W, strain BCK1 (second series), hits give low values 0.292 | locus YJL115W, strain asf1, hits give low values 0.667 | locus YJL129C, strain trk1, hits give low values 0.261 | locus YJL154C, strain vps35, hits give low values 0.702 | locus YJL164C, strain tpk1, hits give low values 0.467 | locus YJL166W, strain qcr8, hits give low values 0.448 | locus YJL187C, strain SWE1, hits give low values 0.61 | locus YKL160W, strain elf1, hits give low values 0.454 | locus YKR026C, strain gcn3, hits give low values 0.697 | locus YKR091W, strain srl3, hits give low values 0.677 | locus YLL001W, strain dnm1, hits give low values 0.563 | locus YLL026W, hits give low values 0.436 | locus YLL041C, strain sdh2, hits give low values 0.635 | locus YLR027C, strain aat2, hits give low values 0.517 | locus YLR221C, strain rsa3, hits give low values 0.398 | locus YLR258W, strain gsy2, hits give low values 0.561 | locus YLR262C, strain YPT6 (second series), hits give low values 0.277 | locus YLR320W, strain mms22, hits give low values 0.27 | locus YLR342W, strain FKS1, hits give low values 0.369 | locus YLR357W, strain rsc2, hits give low values 0.64 | locus YLR370C, strain arc18, hits give low values 0.701 | locus YLR384C, strain iki3, hits give low values 0.681 | locus YML120C, strain ndi1, hits give low values 0.409 | locus YMR058W, strain fet3, hits give low values 0.429 | locus YMR125W, strain sto1, hits give low values 0.259 | locus YMR129W, hits give low values 0.651 | locus YMR205C, strain PFK2, hits give low values 0.283 | locus YMR231W, strain pep5, hits give low values 0.361 | locus YNL071W, strain lat1, hits give low values 0.127 | locus YNL209W, strain ssb2, hits give low values 0.753 | locus YNL248C, strain rpa49, hits give low values 0.645 | locus YNL322C, strain KRE1 (second series), hits give low values 0.783 | locus YNR049C, strain mso1, hits give low values 0.432 | locus YOR001W, strain rrp6, hits give low values 0.4 | locus YOR070C, strain gyp1, hits give low values 0.499 | locus YOR080W, strain dia2, hits give low values 0.701 | locus YOR083W, strain WHI5, hits give low values 0.608 | locus YOR106W, strain vam3, hits give low values 0.459 | locus YOR265W, strain rbl2, hits give low values 0.676 | locus YOR270C, strain vph1, hits give low values 0.214 | locus YOR290C, strain snf2, hits give low values 0.424 | locus YPL051W, strain arl3, hits give low values 0.414 | locus YPL078C, strain atp4, hits give low values 0.391 | locus YPL106C, strain sse1, hits give low values 0.568 | locus YPL240C, strain hsp82, hits give low values 0.492
